Compounds without any hit were thinned out: in the full panel of roughly 83,000, 20% have a hit.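 Cell lines were cultured in 96-well plates, exposed to a single compound concentration, and assessed for percent growth 48 hours later.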 Unmarked numbers belong to inactive results. Active and inactive are the calls of the source. How the source made its calls: active means growth percent below 10; inactive means the rest.
Key:
Experiment in all cases: NCI-60 one-dose screen, 48 h (100 = growth as untreated, 0 = no growth, -100 = all killed)
Details in all cases: 10 µM unless noted
NCI-H23 lung = system: NCI-H23 lung
NCI-H226 lung = system: NCI-H226 lung
NCI-H322M lung = system: NCI-H322M lung
HOP-62 NSCLC = system: HOP-62 NSCLC
NCI-H460 lung = system: NCI-H460 lung
HOP-92 NSCLC = system: HOP-92 NSCLC
A549/ATCC NSCLC = system: A549/ATCC NSCLC
786-0 renal = system: 786-0 renal
COLO 205 colon = system: COLO 205 colon
NCI-H522 lung = system: NCI-H522 lung

SMILES	growth (NCI-H23 lung)	growth (NCI-H226 lung)	growth (NCI-H322M lung)	growth (HOP-62 NSCLC)	growth (NCI-H460 lung)	growth (HOP-92 NSCLC)	growth (A549/ATCC NSCLC)	growth (786-0 renal)	growth (COLO 205 colon)	growth (NCI-H522 lung)
COc1cc(NC(N)=NCC(C)(C)COc2ccc(C(F)(F)F)cc2)cnc1C#N	64.9%	68.7%	53.1%	68.5%	58%	-9.25% (active)	72.5%	61.4%	59.9%	–
COc1ccc(S(=O)(=O)NCCCNc2nccc(-c3c(-c4cccc(N)c4)nc4sccn34)n2)cc1	97.4%	89.4%	101%	117%	97.1%	92.8%	99.7%	92.1%	75.8%	–
Nc1ccc2c(c1)C(=O)NC2=O	91.7%	96.2%	108%	93.1%	103%	151%	105%	110%	106%	–
COc1ccc(/C=C/C(=O)c2c(O)c(C)c(O)c3c2OC2=CC(O)=C(C(C)=O)C(=O)[C@]23C)cc1	-32.9% (active)	-28.2% (active)	-17.9% (active)	-40% (active)	1.69% (active)	-18.8% (active)	–	-29.7% (active)	-74.1% (active)	-32.2% (active)
Cc1csc2ccc(Cl)cc12	97.8%	104%	101%	96.6%	106%	104%	–	105%	105%	89%
CCCCCCCCCCCCCCCCNCCC[C@@H](C)[C@H]1CC[C@H]2[C@@H]3[C@H](OCCCN)C[C@@H]4C[C@H](OCCCN)CC[C@]4(C)[C@H]3C[C@H](OCCCN)[C@]12C	-39.7% (active)	-1.42% (active)	-76.8% (active)	-49.5% (active)	-45.5% (active)	-33.2% (active)	–	-43.1% (active)	-40.8% (active)	-43.6% (active)
O=C(Nc1nc(-c2ccccc2)cc(-c2ccc(Cl)cc2)n1)c1ccncc1	90.2%	93.3%	95.6%	97.6%	98.7%	89.5%	–	92.8%	103%	86.8%
COc1ccc(CCN2CC=Cn3c2nc2ccccc2c3=O)cc1	25%	11.7%	47.3%	39.9%	5.96% (active)	28.1%	24.1%	–	-43.2% (active)	–
CC(C)CC(CC1=CCC2CC1C2(C)C)C1=C(O)C(C)(C)C(=O)C(C)(C)C1=O (stereo not drawn)	5.33% (active)	13.7%	9.97% (active)	-4.19% (active)	4.62% (active)	-27.4% (active)	0.788% (active)	6.76% (active)	-65.7% (active)	–
Cn1c(=O)c2[nH]c(C(O)C(O)C(O)C(O)CO)nc2n(C)c1=O (stereo not drawn)	100%	95.1%	93.7%	96%	107%	109%	–	107%	103%	86.7%
CC/C=C\C[C@H](O)C/C=C1/C(=O)C=C[C@@H]1C/C=C\CCCC(=O)NC	-18.8% (active)	-41.1% (active)	20.7%	-24.3% (active)	-49.9% (active)	48.4%	–	-39.1% (active)	-25.2% (active)	-15.6% (active)
O=C1OC2C(I)C3CC2C1C3c1ccccc1 (stereo not drawn)	94.8%	105%	139%	88.9%	117%	93.7%	110%	95.2%	125%	–
COc1cc(C2CC(=O)Nc3c2c(C)nn3-c2nc3ccccc3[nH]2)cc(OC)c1OC (stereo not drawn)	99.6%	99.1%	103%	104%	100%	89.8%	97.7%	110%	116%	–
CC/C(=C(\c1ccc(O)cc1)c1ccc(OCCN(C)CCN(C)C(=O)CCCCC(=O)c2c(C)[nH]c(/C=C3\N=C(c4ccc[nH]4)C=C3OC)c2C)cc1)c1ccccc1	94.1%	90.5%	88.7%	81%	76.8%	63.4%	88.5%	103%	91.3%	–
COc1ccc(/C=C/C(=O)c2ccc(NC(=O)c3cc4cc5ccccc5nc4s3)cc2)cc1OC	87%	86%	84.2%	92.3%	99.9%	108%	105%	106%	99.5%	–
Cc1ccc(C2CC3c4ccccc4C2C2CCCCN32)cc1 (stereo not drawn)	93.6%	95.9%	84.1%	98.6%	104%	85.4%	–	92.7%	74%	72.6%
CCN(CC)CCCNc1cc(OC)cc2nc3cc(Cl)ccc3nc12	-46.7% (active)	-20.8% (active)	-0.828% (active)	-47.3% (active)	-16.2% (active)	-9.1% (active)	-52.4% (active)	2.95% (active)	-99.3% (active)	–
O=C(Nc1cccc2[nH]c(C(F)(F)F)nc12)c1ccc(Br)cc1F	1.94% (active)	36.4%	57%	45.3%	15.1%	-14.9% (active)	16.7%	35.8%	26%	–
C[C@@H]1CC[C@@H]2[C@@H]1[C@H](OC(=O)/C=C/c1ccccc1)[C@]1(C3CCCCC3)C[C@@H](OC(=O)CO)[C@@]2(C)O1	81.9%	68.2%	92.9%	86%	68.3%	55.3%	53.1%	73.2%	80.6%	–
Cc1ccc(N)cc1F	94.6%	101%	101%	84.1%	108%	109%	99.8%	92.9%	168%	–
NC(CC(=O)O)C(=O)OCc1ccccc1 (stereo not drawn)	104%	95.1%	84.2%	86.7%	103%	86.3%	105%	98.6%	106%	–
OC(c1cccc(C(F)(F)F)c1)c1cnccc1NC1CCCCCC1 (stereo not drawn)	26.1%	62.4%	46.3%	74.4%	-23.9% (active)	5.31% (active)	53.8%	56.2%	-76.3% (active)	–
CC1=C(C)C(=O)OC([C@](C)(O)[C@]2(O)CC[C@@]3(O)[C@@H]4C[C@H]5O[C@]56CC=CC(=O)[C@]6(C)[C@H]4CC[C@]23COC(=O)c2ccc(C)o2)C1 (stereo partly drawn)	-45% (active)	-20.9% (active)	-63% (active)	-73.8% (active)	-57.1% (active)	-58.7% (active)	4.97% (active)	-64.1% (active)	-72.1% (active)	–
O=C(CN1CCOCC1)Nc1ccc(Cn2nnc3c2C(=O)c2nnn(Cc4ccc(NC(=O)CN5CCOCC5)cc4)c2C3=O)cc1	-21.1% (active)	-27.4% (active)	-3.02% (active)	-38.6% (active)	5.66% (active)	-36.9% (active)	–	12.1%	-83.9% (active)	–
CN(C)c1ccc(/C=C(\C#N)c2nc3ccccc3s2)cc1	102%	101%	86.8%	116%	103%	104%	105%	96.8%	123%	–
C(=N\Nc1nnn(Cc2ccccc2)n1)/c1ccccc1	53.1%	85%	86%	67.3%	17.4%	87.2%	33.6%	63.6%	36.9%	–
O=C1/C(=C/c2ccc(F)cc2)CN(C(=O)CCN2CCC(=NO)CC2)C/C1=C\c1ccc(F)cc1	-26.5% (active)	72.8%	-11.8% (active)	-37.7% (active)	-26.9% (active)	-5.42% (active)	28.4%	-44.7% (active)	-81.9% (active)	–
COc1ccc(C/C(C)=C(\c2ccc(Cl)cc2)c2ccc(OCCN3CCCCCC3)cc2)cc1	78.8%	86.1%	86.8%	97.4%	70.4%	71.2%	–	86.3%	65.2%	73.5%
O=C1Nc2c(ccc(Cl)c2Cl)/C1=C/c1cc(Br)c(O)c(Br)c1	73.9%	78.5%	90.3%	79.1%	46.1%	67.1%	–	74.6%	79.2%	9.37% (active)
CN1CCN(c2ccc3nc(-c4ccc5nc(-c6ccc(OCCC(C)(C)C)cc6)[nH]c5c4)[nH]c3c2)CC1	-3.61% (active)	95.3%	40.7%	21.5%	-80% (active)	69.6%	–	-60.2% (active)	5.08% (active)	-38% (active)
